# hgDAF12 agonist = agonists of H. glycines DAF-12 nuclear receptor. AID 687014. activation, % at 6.8 µM. actives 1.8% (n = 370,000). HEK293 GAL4-hgDAF12 UAS-luciferase reporter, agonist luminescence; normalized to butyrate control;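 active = activation above a cutoff set at the mean of all screened compounds plus 3 SD, cut at about 10% in these data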;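 note: 0% = DMSO wells and 100% = sodium butyrate wells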
# DAX1 inh-1 = blocks DAX1 repression of SF-1 activated StAR promoter; inhibition, % at 6.8 µM; actives 1.1% (n = 370,000); HEK293T StAR-luciferase reporter, SF-1/DAX-1 repression relief;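 active = inhibition above the mean over all tested compounds plus 3 SD, cut at about 3.6% in these data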;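 note: 0% = DAX-1 cells with DMSO and 100% = cells lacking DAX-1 with DMSO; higher inhibition means more luminescence from relief of DAX-1 repression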
# SMARCA2 act = increases SMARCA2 function in MMTV reporter cells; actives 1% (n = 370,000); MG213 cells, MMTV-luciferase reporter, dexamethasone, overnight; activation, % at 9.1 µM; AID 652017; in the data active = activation above about 7.8%;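 note: 0% = vehicle wells and 100% = reference activator wells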
# ssDAF-12 act = activators of S. stercoralis DAF-12 nuclear receptor; HEK293 ssDAF-12/GRIP1 lit1-tk-luc reporter, luminescence; % of 3 µM dafachronic acid response; activation, % at 6.8 µM; actives 1% (n = 370,000);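 active = activation above the mean over all tested compounds plus 3 SD, cut at about 0.9% in these data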;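 note: 0% = DMSO-only wells and 100% = 3 µM delta7-dafachronic acid wells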
# hcDAF12 agonist = activators of H. contortus DAF-12 nuclear receptor. HEK293 hcDAF-12 lit1-tk-luc reporter, luminescence; 0% DMSO, 100% Δ7-dafachronic acid. activation, % at 6.8 µM. actives 1.4% (n = 370,000). AID 652067;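 active = activation above the mean of all tested compounds plus 3 SD, cut at about 5.5% in these data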;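 note: 100% = response to 3 µM Δ7-dafachronic acid high control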
# DAX1 inh-2 = NR0B1 (DAX1) inhibition. HEK293 Gal4-DAX1 luciferase reporter, luminescence. inhibition, % at 6.75 µM. actives 0.99% (n = 340,000). AID 504766;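 active = inhibition above the mean over all tested compounds plus 3 SD, cut at about 4.2% in these data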;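 note: 0% = DAX1-transfected cells with DMSO and 100% = empty-vector control cells with DMSO; inhibition shows as a rise in luminescence from relieved DAX1 repression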
# DAX1 conf = NR0B1 (human) inhibition, confirmation; shares compounds with DAX1 inh-1; HEK293T StAR-promoter luciferase reporter, SF-1/DAX-1 repression; actives 87% (n = 2,400); AID 652134; inhibition, % at 6.8 µM;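 active = inhibition above the average of every tested compound plus 3 SD, cut at about 3.8% in these data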;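 note: 0% = DAX-1 cells with DMSO and 100% = no DAX-1 control cells with DMSO; active compounds raise luminescence by relieving repression of the StAR reporter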
# SF1 mutant ctr = nonselective inhibitor or artifact in SF-1 mutant DAX1 counter-screen; shares compounds with DAX1 inh-1; HEK293 StAR-luciferase, SF-1 AF2 mutant, luminescence; inhibition, % at 6.8 µM; actives 78% (n = 2,400);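 active = inhibition above the mean of all tested compounds plus 3 SD, cut at about 3% in these data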;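 note: 0% = DAX-1 transfected cells with DMSO and 100% = cells without DAX-1 with DMSO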
# SMARCA2 conf = confirmation of SMARCA2 (BRM) function activators | shares compounds with SMARCA2 act | MG213 cells, MMTV-luciferase with dexamethasone, luminescence, overnight; MG213 cells expressing E1A, Rb sequestered; DMSO wells 0%, reference activator 100% | activation, % at 9.1 µM | actives 30% (n = 3,500);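 active = activation above its plate's cutoff, the mean activation of tested wells plus 3 SD, cut at about 7.9% in these data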
# GAL4-VP16 Luc = counter-screen for SMARCA2 activators: GAL4-VP16 luciferase reporter activation | AID 686939 | activation, % at 9.1 µM | shares compounds with SMARCA2 act | HEK293 GAL4-VP16 pG5luc reporter, luciferase luminescence; scaled: DMSO wells 0%, SAHA wells 100% | actives 41% (n = 3,500);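 active = activation above the solvent-only control well mean plus 3 SD, averaged across control plates, cut at about 5.2% in these data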
# LXR ag = LXR-beta agonism as hcDAF-12 counter-screen. shares compounds with hcDAF12 agonist. HEK293 Gal4-LXR tk-luc reporter, luminescence, 24 h; normalized: DMSO 0%, positive control 100%. activation, % at 6.8 µM. 3,400 tested, under 10 active. AID 743027;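 active = mean percent activation of the reporter above a cutoff set as the average over tested compounds plus their standard deviation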
# Target sequence (P55055 whole entry, looked up, the tested form may be a part): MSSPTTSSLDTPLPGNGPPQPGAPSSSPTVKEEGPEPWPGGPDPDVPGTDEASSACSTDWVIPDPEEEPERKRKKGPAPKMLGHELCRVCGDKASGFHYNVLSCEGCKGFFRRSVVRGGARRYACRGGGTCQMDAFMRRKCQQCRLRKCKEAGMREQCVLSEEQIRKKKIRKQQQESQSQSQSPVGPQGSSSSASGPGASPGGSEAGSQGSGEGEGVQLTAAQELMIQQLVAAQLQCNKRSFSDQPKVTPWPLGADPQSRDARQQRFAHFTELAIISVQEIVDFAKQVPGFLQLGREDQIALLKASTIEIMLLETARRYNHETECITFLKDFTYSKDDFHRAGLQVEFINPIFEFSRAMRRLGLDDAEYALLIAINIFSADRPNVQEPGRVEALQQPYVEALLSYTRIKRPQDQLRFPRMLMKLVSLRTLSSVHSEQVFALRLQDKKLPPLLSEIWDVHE
# hcDAF12 conf = hcDAF-12 agonism, confirmation assay; shares compounds with hcDAF12 agonist; HEK293 hcDAF-12 lit1-tk-luc reporter, luminescence; % of Δ7-dafachronic acid response; activation, % at 6.8 µM; actives 61% (n = 3,400); AID 743032;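 active = mean activation across triplicate tests above the threshold derived from the earlier primary screen, cut at about 5.5% in these data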;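 note: 0% = DMSO only wells and 100% = 3 µM Δ7-dafachronic acid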
# hgDAF12 ag = confirmation of H. glycines DAF-12 agonists; shares compounds with hgDAF12 agonist; HEK293 GAL4-hgDAF12 luciferase reporter, agonist mode; percent of butyrate response; activation, % at 6.8 µM; actives 80% (n = 3,300);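 active = mean activation over triplicate wells above the hit cutoff derived from the earlier primary screen, cut at about 11% in these data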;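 note: 0% = DMSO low control and 100% = 2 mM sodium butyrate high control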
# LXRb DAF12 ctr = LXR-beta agonism as DAF-12 counter-screen; 3,300 tested, under 10 active; AID 743051; shares compounds with hgDAF12 agonist; HEK293 Gal4-LXR luciferase reporter, 24 h; activation, % at 6.8 µM;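 active = mean activation of the triplicate above a set limit carried over from the primary screen, none filed active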
# Starred values were filed as active, the others as inactive; nt = no result shown. Hits are enriched below; roughly 4.8% of the tested compounds scored in any of these assays.
SMILES,hgDAF12 agonist,DAX1 inh-1,SMARCA2 act,ssDAF-12 act,hcDAF12 agonist,DAX1 inh-2,DAX1 conf,SF1 mutant ctr,LXR ag,hcDAF12 conf,hgDAF12 ag,LXRb DAF12 ctr,others
O=c1c2c(nc3cc(-c4ccc(Cl)cc4)[nH]n13)CCS2,11.0*,2.6,12.6*,0.3,4.5,3.2,nt,nt,nt,nt,nt,nt,SMARCA2 conf=8.6*;GAL4-VP16 Luc=7.6*
COc1ccc(C(=O)NC(=O)Nc2cc(C)ccn2)cc1,8.5,6.6*,11.7*,0.6,7.7*,-1.2,-1.0,-4.1,0.6,2.9,nt,nt,SMARCA2 conf=2.3;GAL4-VP16 Luc=4.5
COc1ccc(Br)cc1/C=N/Nc1cccc(C(=O)O)c1,0.2,1.3,2.2,-0.2,0.9,-0.3,nt,nt,nt,nt,nt,nt,
COc1ccc2[nH]c3c(c2c1)CCN1C(=O)C(CC(=O)NCCC2=CCCCC2)C[C@H](C(=O)N2CCCCC2)[C@@]31C (stereo not given in full),-0.2,-0.8,-4.1,-0.6,-0.1,-0.2,nt,nt,nt,nt,nt,nt,
O=[N+]([O-])c1ccc(N2CCCCC2)cc1N1CCOCC1,-0.1,-1.9,3.2,-2.0,0.2,-0.9,nt,nt,nt,nt,nt,nt,
CC1(C)C2([N+](=O)[O-])CN3CC1([N+](=O)[O-])CN(C2)C31CCCC1,-1.8,0.5,-0.3,-0.2,1.5,1.2,nt,nt,nt,nt,nt,nt,
Cc1ccc(C)c(OCCCN2CCNCC2)c1,0.8,0.1,-0.4,-1.2,2.1,0.4,nt,nt,nt,nt,nt,nt,
CC(C)c1nnc(NC(=O)C2c3ccccc3Oc3ccccc32)s1,0.5,-0.5,0.8,-0.8,-1.0,0.8,nt,nt,nt,nt,nt,nt,
Cc1cccnc1NC(=O)c1sc2ccccc2c1Cl,13.2*,10.1*,8.5*,-0.1,3.5,1.2,11.3*,5.3*,nt,nt,nt,nt,SMARCA2 conf=17.6*;GAL4-VP16 Luc=7.8*
Cc1ccc2nc(NC(=O)c3ccc4ncsc4c3)sc2c1,15.3*,6.2*,-2.1,0.1,3.9,0.3,11.3*,7.1*,nt,nt,13.5*,0.6,
Cc1[nH]c2ccccc2c1-c1csc(N)n1,2.1,-0.5,-0.1,-0.6,1.0,-1.1,nt,nt,nt,nt,nt,nt,
CN(CC(=O)Nc1ccccc1Cl)C(=O)COC(=O)c1nc(Cl)c(Cl)c(Cl)c1Cl,-2.6,1.1,21.8*,0.1,0.6,-0.1,nt,nt,nt,nt,nt,nt,SMARCA2 conf=8.2*;GAL4-VP16 Luc=1.3
CCN(CC)C(=O)c1cccc(NC(=O)C2=COCCO2)c1,2.1,-0.3,-0.2,-0.6,-0.1,0.7,nt,nt,nt,nt,nt,nt,
CCC(=O)Nc1ccc(OCc2nc3ccccc3s2)cc1,19.6*,9.4*,3.3,2.5*,11.0*,2.3,15.0*,7.7*,1.1,10.8*,16.5*,1.0,
